Compounds without any hit were thinned out: in the full panel of roughly 83,000, 20% have a hit.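 Cells were grown in 96-well plates and exposed to the test compound at a single concentration for 48 hours; results are reported as percent growth, with values below 10 considered active.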 Activity calls are given as the source filed them.
What was measured:
Assay in all cases: NCI-60 one-dose screen, 48 h (100 = growth as untreated, 0 = no growth, -100 = all killed)
NCI-H226 lung = details: 10 µM unless noted
HOP-62 NSCLC = details: 10 µM unless noted
HOP-92 NSCLC = details: 10 µM unless noted
NCI-H522 lung = details: 10 µM unless noted
COLO 205 colon = details: 10 µM
MALME-3M melanoma = details: 10 µM unless noted
SNB-75 CNS = details: 10 µM unless noted
EKVX NSCLC = details: 10 µM unless noted
TK-10 renal = details: 10 µM unless noted
ACHN renal = details: 10 µM unless noted
SR leukemia = details: 10 µM
OVCAR-5 ovarian = details: 10 µM unless noted
SK-OV-3 ovarian = details: 10 µM unless noted
IGROV1 ovarian = details: 10 µM
NCI/ADR-RES ovarian = details: 10 µM unless noted
A549/ATCC NSCLC = details: 10 µM unless noted
OVCAR-4 ovarian = details: 10 µM unless noted
SK-MEL-2 melanoma = details: 10 µM unless noted
NCI-H322M lung = details: 10 µM unless noted

Measured: growth

CC(=O)O[C@H]1CCC2(C)C(=CCC3C2CCC2(C)/C(=N/OC(=O)c4ccc(N(CCCl)CCCl)cc4)CCC32)C1 (some centres not stated)
inactive: NCI-H226 lung 101% | HOP-92 NSCLC 76.1% | NCI-H522 lung 27.6% | COLO 205 colon 69.7% | MALME-3M melanoma 92.2% | SNB-75 CNS 22.5% | EKVX NSCLC 23.1% | TK-10 renal 79.8% | ACHN renal 46.4% | OVCAR-5 ovarian 81.7% | SK-OV-3 ovarian 102% | IGROV1 ovarian 11.6% | NCI/ADR-RES ovarian 44%
active: HOP-62 NSCLC -60.8% | SR leukemia -24.9%

CN1CCN(C(=O)COc2ccc(/C=C3\CC4C5CC=C6CC(Cl)CCC6(C)C5CCC4(C)C3=O)cc2)CC1 (configuration not stated)
active: SR leukemia 0.223%
inactive: NCI-H226 lung 77.2% | HOP-62 NSCLC 96.7% | NCI-H522 lung 61.5% | A549/ATCC NSCLC 65% | COLO 205 colon 60.5% | MALME-3M melanoma 73.8% | SNB-75 CNS 86.8% | EKVX NSCLC 68.2% | TK-10 renal 88.2% | OVCAR-4 ovarian 70.7% | SK-OV-3 ovarian 85.8% | IGROV1 ovarian 86.6% | NCI/ADR-RES ovarian 69.2%

O=S(=O)(c1ccc(Cl)cc1)C(Cl)(Cl)Cl
active: MALME-3M melanoma 9.32%
inactive: NCI-H226 lung 60.8% | HOP-62 NSCLC 78.5% | NCI-H522 lung 11% | COLO 205 colon 48% | SNB-75 CNS 39.6% | SK-MEL-2 melanoma 25.1% | EKVX NSCLC 40.6% | TK-10 renal 50.6% | ACHN renal 26.1% | SR leukemia 15.1% | OVCAR-5 ovarian 78.9% | OVCAR-4 ovarian 61.6% | SK-OV-3 ovarian 84.9% | IGROV1 ovarian 33.6% | NCI/ADR-RES ovarian 29%

CC(=O)[O][Hg][CH2]C1(C)COC(C)([CH2][Hg][O]C(C)=O)CO1 (configuration not stated)
inactive: NCI-H226 lung 86.7% | HOP-62 NSCLC 120% | SNB-75 CNS 38% | SK-MEL-2 melanoma 63.2% | EKVX NSCLC 57.9% | ACHN renal 63.1% | OVCAR-5 ovarian 114% | OVCAR-4 ovarian 123% | NCI/ADR-RES ovarian 94.9%
active: NCI-H522 lung -58.9% | COLO 205 colon -77.4% | SR leukemia 9.98%

CN1CC2CCC(C1)C2=O
inactive: NCI-H226 lung 103% | HOP-62 NSCLC 84.4% | NCI-H522 lung 92.1% | COLO 205 colon 106% | MALME-3M melanoma 79.2% | SNB-75 CNS 89.3% | SK-MEL-2 melanoma 95.5% | ACHN renal 102% | SR leukemia 82.7% | OVCAR-5 ovarian 103% | OVCAR-4 ovarian 103% | SK-OV-3 ovarian 91.8% | IGROV1 ovarian 93.8%

Nc1ccc([N+](=O)[O-])c2c1Oc1ccccc1O2
inactive: NCI-H226 lung 87.4% | HOP-62 NSCLC 90.9% | HOP-92 NSCLC 84.4% | A549/ATCC NSCLC 93.8% | COLO 205 colon 99.3% | MALME-3M melanoma 121% | SNB-75 CNS 82.8% | SK-MEL-2 melanoma 102% | EKVX NSCLC 91.9% | ACHN renal 108% | OVCAR-5 ovarian 88.1% | OVCAR-4 ovarian 94.5% | SK-OV-3 ovarian 88.9% | NCI/ADR-RES ovarian 99.4%

CC(=O)C1C(=O)N(C)C(=O)N(C)C1=O
inactive: NCI-H226 lung 95.4% | HOP-62 NSCLC 98.6% | NCI-H522 lung 105% | COLO 205 colon 114% | MALME-3M melanoma 114% | SNB-75 CNS 92.1% | SK-MEL-2 melanoma 108% | TK-10 renal 109% | ACHN renal 95.4% | SR leukemia 96.5% | OVCAR-4 ovarian 105% | SK-OV-3 ovarian 115% | IGROV1 ovarian 113% | NCI/ADR-RES ovarian 113%

O=S(=O)(Cl)c1ccccc1 (tested in a mixture with another compound)
inactive: NCI-H226 lung 97.3% | HOP-62 NSCLC 92.9% | NCI-H522 lung 89.1% | A549/ATCC NSCLC 102% | COLO 205 colon 105% | MALME-3M melanoma 92.2% | TK-10 renal 105% | ACHN renal 93.9% | SR leukemia 104% | OVCAR-4 ovarian 106% | IGROV1 ovarian 109% | NCI/ADR-RES ovarian 110%

CC1(C)N=C(N)N=C(N)N1c1ccc(OCCCCNC(=O)c2ccc(S(=O)(=O)F)cc2)c(Cl)c1
inactive: NCI-H226 lung 117% | HOP-62 NSCLC 102% | A549/ATCC NSCLC 51% | COLO 205 colon 61.7% | MALME-3M melanoma 71.3% | SK-MEL-2 melanoma 82.4% | TK-10 renal 57.9% | ACHN renal 96.9% | SR leukemia 34.8% | OVCAR-5 ovarian 56.2% | OVCAR-4 ovarian 107% | SK-OV-3 ovarian 101% | IGROV1 ovarian 33.7% | NCI/ADR-RES ovarian 109%

N#[N+]c1nc2nc(N)[nH]c(=O)c2[nH]1
inactive: NCI-H226 lung 98% | HOP-62 NSCLC 92.5% | HOP-92 NSCLC 93.2% | NCI-H522 lung 94.8% | COLO 205 colon 103% | MALME-3M melanoma 107% | SK-MEL-2 melanoma 101% | EKVX NSCLC 100% | TK-10 renal 90% | ACHN renal 99.6% | SR leukemia 94.2% | OVCAR-5 ovarian 104% | OVCAR-4 ovarian 105% | SK-OV-3 ovarian 94.2% | IGROV1 ovarian 107%

O=C1NC(=S)NC(=O)C1=Cc1ccccc1
inactive: NCI-H226 lung 98.3% | HOP-62 NSCLC 101% | NCI-H522 lung 117% | A549/ATCC NSCLC 101% | COLO 205 colon 103% | MALME-3M melanoma 132% | SNB-75 CNS 85.7% | SK-MEL-2 melanoma 196% | EKVX NSCLC 111% | TK-10 renal 182% | ACHN renal 100% | SR leukemia 121% | OVCAR-5 ovarian 100% | OVCAR-4 ovarian 114% | NCI/ADR-RES ovarian 97.7%

CC(=O)O[C@H]1CCC2C3CCC4=C/C(=N/O)CCC4(C)C3CCC21C (some centres not stated)
inactive: NCI-H226 lung 98.1% | HOP-62 NSCLC 93.4% | NCI-H522 lung 83.2% | A549/ATCC NSCLC 99.7% | MALME-3M melanoma 94.3% | SK-MEL-2 melanoma 85.4% | EKVX NSCLC 88.5% | TK-10 renal 103% | ACHN renal 108% | SR leukemia 36.7% | NCI/ADR-RES ovarian 70.8%

COc1cc[c]([Hg][Cl])cc1
inactive: NCI-H226 lung 100% | HOP-62 NSCLC 82.6% | A549/ATCC NSCLC 94.8% | MALME-3M melanoma 47.3% | SNB-75 CNS 50.5% | SK-MEL-2 melanoma 39.9% | EKVX NSCLC 76.3% | TK-10 renal 114% | ACHN renal 86.5% | OVCAR-5 ovarian 105% | OVCAR-4 ovarian 65.1% | SK-OV-3 ovarian 120% | IGROV1 ovarian 15.1% | NCI/ADR-RES ovarian 86.2%
active: NCI-H522 lung -73.8%

Cc1cccc(N=C2c3cc([N+](=O)[O-])ccc3-c3c2cc([N+](=O)[O-])cc3[N+](=O)[O-])c1
inactive: NCI-H226 lung 80.1% | HOP-62 NSCLC 61.7% | A549/ATCC NSCLC 72.1% | COLO 205 colon 98.5% | SNB-75 CNS 84.4% | EKVX NSCLC 75.4% | OVCAR-5 ovarian 99.4% | OVCAR-4 ovarian 71.3% | SK-OV-3 ovarian 119% | NCI/ADR-RES ovarian 56.5%

CN=C(NN)NN
inactive: NCI-H226 lung 109% | HOP-62 NSCLC 135% | NCI-H522 lung 107% | A549/ATCC NSCLC 96.2% | COLO 205 colon 129% | MALME-3M melanoma 103% | SNB-75 CNS 98% | SK-MEL-2 melanoma 109% | EKVX NSCLC 97% | TK-10 renal 125% | ACHN renal 108% | SR leukemia 94.8% | OVCAR-5 ovarian 111% | OVCAR-4 ovarian 117% | SK-OV-3 ovarian 110%

CSc1ccccc1NP1(=O)OCC(C)([N+](=O)[O-])CO1 (configuration not stated)
inactive: NCI-H226 lung 98.4% | NCI-H522 lung 103% | A549/ATCC NSCLC 95.9% | MALME-3M melanoma 120% | SNB-75 CNS 86% | SK-MEL-2 melanoma 112% | EKVX NSCLC 97.8% | TK-10 renal 110% | ACHN renal 97.5% | SR leukemia 91.3% | OVCAR-5 ovarian 93.7% | OVCAR-4 ovarian 105% | SK-OV-3 ovarian 98.2% | IGROV1 ovarian 119% | NCI/ADR-RES ovarian 109%

CCN1CC2(CN(CC)C1=S)C(=O)NC(=O)NC2=O
inactive: HOP-62 NSCLC 90.1% | HOP-92 NSCLC 53.9% | NCI-H522 lung 84.7% | A549/ATCC NSCLC 99.9% | COLO 205 colon 115% | MALME-3M melanoma 103% | SNB-75 CNS 95.8% | EKVX NSCLC 99% | TK-10 renal 98.5% | ACHN renal 99% | SR leukemia 114% | OVCAR-4 ovarian 93.3% | SK-OV-3 ovarian 97.4% | IGROV1 ovarian 103% | NCI/ADR-RES ovarian 97.4%

COc1ccc(CN2CCN(Cc3ccccc3)CC2)c(O)c1
inactive: NCI-H322M lung 92.3% | HOP-62 NSCLC 93.4% | HOP-92 NSCLC 87.9% | NCI-H522 lung 71.9% | A549/ATCC NSCLC 97.4% | MALME-3M melanoma 98.4% | SNB-75 CNS 89.8% | SK-MEL-2 melanoma 89.9% | ACHN renal 87.5% | SR leukemia 73.5% | OVCAR-5 ovarian 101% | OVCAR-4 ovarian 99.8% | IGROV1 ovarian 91.3% | NCI/ADR-RES ovarian 83.4%

N#C[Se]CCCNS(=O)(=O)C1CC2C=CC1C2 (configuration not stated)
inactive: OVCAR-4 ovarian 10%
active: NCI-H226 lung -66.5% | NCI-H322M lung -19.9% | HOP-62 NSCLC -71.6% | HOP-92 NSCLC -73.1% | A549/ATCC NSCLC -34.1% | COLO 205 colon -39% | MALME-3M melanoma -55.5% | SK-MEL-2 melanoma -24.4% | EKVX NSCLC -96% | TK-10 renal -66.4% | ACHN renal -67% | SR leukemia 7.66% | OVCAR-5 ovarian 4.98% | SK-OV-3 ovarian -36.4%

n1nc(-c2nonc2-c2nn[nH]n2)n[nH]1
inactive: HOP-62 NSCLC 112% | NCI-H522 lung 101% | A549/ATCC NSCLC 95.2% | COLO 205 colon 117% | MALME-3M melanoma 106% | SNB-75 CNS 106% | SK-MEL-2 melanoma 115% | EKVX NSCLC 96.3% | TK-10 renal 110% | ACHN renal 115% | SR leukemia 92.5% | OVCAR-5 ovarian 108% | IGROV1 ovarian 118% | NCI/ADR-RES ovarian 104%

CC(=O)O[C@H]1C[C@H](O[C@H]2[C@@H](O)C[C@H](O[C@H]3[C@@H](O)C[C@H](O[C@H]4CC[C@@]5(C)C(CCC6C5C[C@@H](O)[C@]5(C)[C@@H](C7=CC(=O)OC7)CC[C@]65O)C4)O[C@@H]3C)O[C@@H]2C)O[C@H](C)[C@H]1O[C@@H]1O[C@H](CO)[C@@H](O)[C@H](O)[C@H]1O (some centres not stated)
active: NCI-H226 lung -98.6% | HOP-92 NSCLC -15.1% | A549/ATCC NSCLC -100% | MALME-3M melanoma -36% | SNB-75 CNS -66.1% | EKVX NSCLC -98.3% | TK-10 renal -91% | ACHN renal -59.1% | SR leukemia -31% | OVCAR-5 ovarian -86.1% | OVCAR-4 ovarian -70.4% | SK-OV-3 ovarian -97.4% | IGROV1 ovarian 7.96% | NCI/ADR-RES ovarian -69.5%

Source: PubChem BioAssay (NCI)
